# Source: PubChem BioAssay (NMMLSC)
# An excerpt weighted towards active compounds, which were near 1.8% of everything screened.
# ABCB6 inh 2: ABCB6 transporter inhibitors, primary screen, K562-ABCB6 cells, flow cytometry, MLPCN library | ATP-binding cassette sub-family B member 6 (Homo sapiens), Q9NP58 | K562-ABCB6 porphyrin accumulation, 1 h; hits give low values | fluorescence ratio to DMSO, % at 10 µM | 360,000 tested, 0.19% active;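 active means fluorescence ratio to DMSO below 75%, the collection mean minus 3 SD; inconclusive means too few cells collected in the well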;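 further: signal is porphyrin accumulated inside mitochondria; 100% equals median channel fluorescence of DMSO control wells; lower ratio means ABCB6 inhibition with less porphyrin fluorescence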
# Target sequence (Q9NP58 whole entry, looked up): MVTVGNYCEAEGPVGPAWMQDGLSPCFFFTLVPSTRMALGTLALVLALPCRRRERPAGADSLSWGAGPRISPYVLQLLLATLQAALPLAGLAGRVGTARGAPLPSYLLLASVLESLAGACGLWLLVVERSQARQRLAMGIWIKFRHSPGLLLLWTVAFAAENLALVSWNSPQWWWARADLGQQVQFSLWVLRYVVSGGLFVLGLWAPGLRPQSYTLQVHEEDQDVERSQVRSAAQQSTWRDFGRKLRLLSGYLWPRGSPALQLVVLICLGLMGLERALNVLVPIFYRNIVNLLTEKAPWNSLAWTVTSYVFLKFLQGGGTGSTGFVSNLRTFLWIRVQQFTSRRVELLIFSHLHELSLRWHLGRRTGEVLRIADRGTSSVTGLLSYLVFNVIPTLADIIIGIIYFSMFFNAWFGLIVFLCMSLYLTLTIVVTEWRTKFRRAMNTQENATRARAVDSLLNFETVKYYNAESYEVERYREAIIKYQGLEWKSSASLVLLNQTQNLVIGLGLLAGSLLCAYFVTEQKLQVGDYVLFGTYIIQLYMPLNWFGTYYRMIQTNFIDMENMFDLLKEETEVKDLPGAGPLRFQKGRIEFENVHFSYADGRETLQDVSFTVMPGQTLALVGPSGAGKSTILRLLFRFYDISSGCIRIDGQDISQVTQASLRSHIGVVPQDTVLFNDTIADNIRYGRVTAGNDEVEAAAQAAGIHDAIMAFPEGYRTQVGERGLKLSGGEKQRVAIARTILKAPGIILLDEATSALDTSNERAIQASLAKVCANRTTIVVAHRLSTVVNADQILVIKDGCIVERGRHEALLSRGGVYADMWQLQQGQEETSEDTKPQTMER
# Myeloid diff 2: induction of myeloid progenitor differentiation, primary screen, cell-based, flow cytometry, MLPCN library; calls only at 10 µM; ER-HoxA9 myeloid progenitors, lysozyme-GFP differentiation; 360,000 tested, 1% active; AID 624256, 2012;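 active means normalized GFP-positive differentiation at or above the plate's own cutoff, the solvent-only control mean plus 3 SD; inconclusive means no clear call, values can overlap the other calls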;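 further: cells exposed to compound for four days before flow analysis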
# Granule exo inh: LAMP-1 surface exposure blockers, TALL-104 cells – cell-based, flow cytometry, MLPCN library, primary screen; TALL-104 LAMP-1 surface exposure; cells stimulated with thapsigargin and PMA; inhibition, % at 10 µM; 360,000 tested, 0.66% active;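 active means inhibition above about 55%, limit read from the data; inconclusive means no clear call, values can overlap the other calls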
# The depositor's hits bear a star; i = inactive; ? = inconclusive; . = not tested or not shown; + = active, no number.
SMILES,ABCB6 inh 2,Myeloid diff 2,Granule exo inh
C=CCN1C(=O)/C(=C2/Sc3ccccc3N2CC)SC1=S,102.0,i,-1.6
Cc1ccc(C[n+]2ccccc2)cc1,94.0,+,50.5
O=C1/C(=C/c2cccc([N+](=O)[O-])c2)CCc2ccccc21,99.0,i,1.9
COc1ccc(OC)c(NC(=O)CS(=O)(=O)Cc2ccccc2)c1,104.0,i,-7.9
Cc1ccc(NC(=O)c2nnn(CC(=O)Nc3ccccc3)c2N)cc1C,101.0,+,0.1
CCc1cccc(C)c1NC(=S)N(CCN(C)C)C(C)c1cccnc1 (centres undefined),96.0,i,-8.9
COc1ccccc1C(=O)Nc1ccnn1C1CCN(C2CCCCC2)CC1,88.0,i,7.6
Cc1cccc(OCc2n(CC(=O)OC3CC(C)CCC3C(C)C)c3ccccc3[n+]2C)c1 (centres undefined),96.0,i,89.0*
CC(=O)Nc1cccc(Oc2ccc3c(c2)C(=O)NC3=O)c1,103.0,i,12.4
COC(=O)Nc1ccc([N+](=O)[O-])cc1OC,102.0,i,1.9
CN1C(=O)C(CC(=O)NCC2CCCCC2)SC1=Nc1ccccc1 (centres undefined),102.0,i,-0.5
CO/N=C\CC(=O)Nc1ccc(Cl)cc1Cl,101.0,+,0.8
CCN(CC)c1ccc2cc(-c3nc4ccccc4n3C)c(=O)oc2c1,110.0,?,-1.9
CCn1c(-c2ccc[nH]c2=O)nc2ccccc21,i,+,-4.7
CC(=O)OCCCN1c2ccccc2Nc2nnc(-c3ccccc3)cc21,108.0,+,-0.7
COc1ccccc1NC(=O)Cn1cnc2sc(C(=O)Nc3cc(OC)c(OC)c(OC)c3)c(C)c2c1=O,93.0,i,-1.4
O=S(=O)(c1cccs1)N1CCN(c2ccc(O)cc2)CC1,90.0,+,-0.2
CCOc1cc(N2CCOCC2)c(OCC)cc1NC(=O)c1ccc(OC)c(S(=O)(=O)N2CCOCC2)c1,113.0,i,10.5
CCCC/C=C/C(NC(=O)CCc1ccccc1)c1ccccc1 (centres undefined),98.0,+,7.0
CN1C(=O)c2cccc3c(Cl)ccc(c23)C1=O,102.0,i,-1.7
O=C1c2ccccc2C(=O)c2c(/C=C/N3CCCCC3)ccnc21,105.0,+,2.4
CCCCOc1cccc(C2/C(=C(\O)c3ccc4c(c3)OCCO4)C(=O)C(=O)N2CCN2CCOCC2)c1 (centres undefined),96.0,i,-1.6
C=CCOC(=O)N1CCC2CC1c1cc(-c3cccc(C)c3)ccc12 (centres undefined),98.0,i,-0.8
Cc1noc(C)c1CN1C(=O)c2ccccc2C1=O,97.0,i,-1.1
CCn1cc(C(=O)NC(C)C23CC4CC(CC(C4)C2)C3)cn1 (centres undefined),94.0,+,-2.7
SMILES,ABCB6 inh 2,Myeloid diff 2,Granule exo inh
O=C(O)CCCN1C(=O)/C(=C/C=C/c2ccco2)SC1=S,103.0,i,-4.4
CCCNC(=O)N(C)C[C@@H]1Oc2cc(Br)ccc2S(=O)(=O)N([C@@H](C)CO)C[C@H]1C,90.0,i,13.2
CCOc1cc(Cl)c(CNCCCN2CCOCC2)cc1OC,94.0,i,11.0
Cc1cccc(N2CCN(C(=S)c3ccc(-c4ccccc4[N+](=O)[O-])o3)CC2)c1,106.0,i,5.6
COc1cc2c(c(OC)c1OC)C(c1ccccc1C)CC(=O)O2 (centres undefined),101.0,i,1.6
COc1ccc(C(C(=O)NC(C)(C)C)N(C(=O)CCC(=O)Nc2cc(C)on2)c2c(C)cccc2C)cc1 (centres undefined),93.0,i,6.1
Cc1c(Nc2ccc3nonc3c2[N+](=O)[O-])c(=O)n(-c2ccccc2)n1C,92.0,i,1.3
COc1ccc(C2C(C(C)=O)=C(C)N=c3s/c(=C\c4cc(C)n(C)c4C)c(=O)n32)c(OC)c1 (centres undefined),225.0,+,-2.9
CCCCCCCC(=O)NNC(=O)c1c(O)c2ccccc2n(CC)c1=O,112.0,+,-0.6
N#Cc1ccccc1OCCCN1CCC(C(O)(c2ccccc2)c2ccccc2)CC1,95.0,i,31.5
CC1(C)N=C(SCC(=O)Nc2ccccc2)C(c2ccc(Cl)cc2)=N1,87.0,i,-0.8
CNc1ccc(Br)cc(C(=O)/C=C/c2cccc(OC)c2OC)c1=O,109.0,i,-0.4
O=c1c2ccccc2ncn1Cc1ccc2c(c1)OCO2,94.0,i,-12.3
COc1ccc(/C=C2\SC(=O)N(CCC(=O)Nc3ccccc3)C2=O)cc1OC,95.0,i,-3.2
COCCCN1CC(=O)N2C(c3cccc(OC)c3OC)c3[nH]c4ccccc4c3C[C@H]2C1=O (some centres undefined),94.0,i,-5.3
O=c1[nH]c2ccccc2nc1-c1nnnn1C1CCCC1,96.0,i,-3.1
O=[N+]([O-])c1ccc(N=Nc2ncc[nH]2)cc1,324.0,?,78.6*
CCC(CC)CN1C(N(C)C)=NC[C@@H]1CC(C)C,100.0,i,9.3
COc1ccc(S(=O)(=O)/N=C2\C=C(Nc3ccc(O)cc3)C(=O)c3ccccc32)cc1,103.0,?,68.5*
CC(C)C[C@H]1CN(CCCC[C@@H]2CNC(=O)C(=O)N2CC2CCCCC2)C(=O)C(=O)N1CC1CCCCC1,98.0,i,-0.3
O=C(NC(=S)NNC(=O)c1cnccn1)c1ccc(Cl)cc1,87.0,+,4.6
CCOC(=O)C1(Cc2ccccc2)CCN(Cc2cccc3c2OCO3)CC1,95.0,i,5.2
COc1cc(CC(=O)NC2CCCc3ccccc32)cc(OC)c1OC (centres undefined),98.0,i,60.4*
Cc1nn(-c2ccccc2)c(N2CCCC2)c1/C=N/NC(=O)c1cc2ccccc2cc1O,96.0,i,7.9
COC(=O)C(=O)C/C(=N/Nc1ncnc2ccccc12)c1ccc(Cl)cc1,129.0,+,14.8
SMILES,ABCB6 inh 2,Myeloid diff 2,Granule exo inh
CN1CCn2cnc(C(=O)Nc3ccc(CNC(=O)OC(C)(C)C)cc3)c2C1=O,102.0,i,-1.1
CCCN1CCC(NC(=S)Nc2ccc([N+](=O)[O-])cc2)CC1,103.0,i,86.4*
Cc1cc(C)c2c(=O)n(CC(=O)Nc3ccc(Br)c(C)c3)sc2n1,95.0,i,47.5
S=C(Nc1ccc(Cl)cc1)NC1CCN(Cc2ccccc2)CC1,95.0,i,68.9*
CC1Cc2nc(SCC(=O)Nc3ccc4c(c3)OCCO4)n(C)c(=O)c2S1 (centres undefined),109.0,i,-1.7
CCOc1ccccc1NC(=O)CSc1nnc(Cc2cccn2C)n1-c1ccc(F)cc1,98.0,?,1.1
CC(C)C[C@H](NC(=O)N1CCn2c1nc1ccccc12)C(=O)NCc1ccco1,109.0,+,29.7
COc1ccc(OC)c(N(CCN2C(=O)c3ccccc3C2=O)C(=O)C2CCC(=O)C2C)c1 (centres undefined),100.0,i,-1.6
Cc1cc(Br)ccc1NC(=O)CSCc1c(C)noc1C,91.0,i,-0.8
